Molecules are shown by their SMILES. Screen size: about 68,000 compounds; about 2,700 (4%) showed an effect of 50% or more. Only a selection was taken, and strong results are over-represented in it overall.

This experiment has as its system Plasmodium berghei. Kind of experiment: Screen against P. berghei liver stage (PbLuc), transformed with Luciferase, at 2uM. The class given is functional, HepG2. The conditions noted are these: tested at 2 uM.
On to `CC(C)N(C)Cc1cnc2n1CCN(S(=O)(=O)c1ccccc1)C2`, for which the INHIBITION is on record as 29.3%. The figure for `CC(C)c1nc(CN(C)C2CCCN(c3cccnn3)C2)no1` (stereo not drawn) is -68.26%. The figure for `O=C(CN1CC(c2nc(-c3ccco3)no2)C1)NCC1CCCO1` (stereo not drawn) is 23.01%. The figure for `Cc1nccnc1CCC1COCCN1C(=O)CCc1c(C)noc1C` (stereo not drawn) is -12.6%; for `CC(C)COC(C)C(=O)NCCNC(=O)C(C)C` (stereo not drawn) it is 31.96%.

For the compound `COCc1nn(CC2CC2)c2c1CN(Cc1ccco1)CC2`, the INHIBITION is 38.09%. The figure for `O=C(c1ccncc1)N1CCCn2c(CN3CCCC3)nnc2C1` is 23.14%; for `Cc1nc(NCCC23CCCN2CCC3)cc(C2CCCNC2)n1` (stereo not drawn) it is 55.66%. As to `O=S(=O)(NCCCn1cccn1)c1ccc2c(c1)CCC2`, the INHIBITION is given as 42.26%.

Turning to `CN(C)C(=O)C1CCC2(CCN(Cc3cnn(C)c3)CC2)C1` (stereo not drawn), the INHIBITION is on record as 9.65%. The figure for `O=C1CCCN1CCCNCc1cc(O)c2cccc(F)c2n1` is 53.12%; for `O=C(NCCc1ccccc1Cl)NCC1(O)CCSC1` (stereo not drawn) it is -41.73%; for `CC(C)OCCNC1(c2ccc(Cl)cc2)CCOCC1` it is -17.01%. The figure for `c1ccc(NC[C@@H]2CCC[C@@H]3CN(Cc4csnn4)C[C@@H]32)nc1` is 24.51%; for `Cn1cc(CCNC(=O)NC2CCS(=O)(=O)C2)cn1` (stereo not drawn) it is 0.3%; for `CCNC(=O)C1CCN(Cc2ccccc2OCC(F)(F)F)CC1` it is 8.59%. The figure for `O=C(C1CC1)N(Cc1ccc2cc[nH]c2c1)C1CC1` is 11.43%. In the case of `COc1cccc(CN2CCCCCC2c2cccs2)c1O` (stereo not drawn), the INHIBITION came out at 4.47%.

For `COc1cccc(-c2cc(C(=O)NCCCn3cnnc3)[nH]n2)c1`, the INHIBITION is listed as -48.78%. Regarding `CSc1ccccc1-n1ccnc1-c1cn(C2CCNCC2)nn1`, the INHIBITION came out at 14.55%. On to `Cc1ccc(NC2CCN(C(=O)COCC3CC3)CC2)nn1`, for which the INHIBITION is 15.28%. The figure for `Cn1cccc1CN1CCC2(CCCN(C(=O)c3cccnc3)C2)CC1` is 61.08%; for `CC(=O)N[C@@H]1CN(C2CCN(c3cccc(Cl)c3)CC2)C[C@H]1C(C)C` it is 21.97%; for `COc1ccc(-c2cc(C3CCOC3)c(C#N)c(N)n2)cn1` (stereo not drawn) it is 7.64%.

`CCCc1nnsc1C(=O)N1CCN(CC(C)O)CC1` (stereo not drawn): the INHIBITION is given as -47.97%. The figure for `c1cnc(N2CC3(CCN(Cc4cccnc4)C3)C2)nc1` is 52.91%; for `O=C(C1CCOCC1)N1C[C@@H]2CC[C@H]1CN(C1Cc3ccccc3C1)C2` it is 27.33%; for `C=C(C)C(=O)N1CCC(C(=O)c2cc(C)cnc2N)CC1` it is 6.57%.

Source of the values: ChEMBL document CHEMBL4513216, “Probing the Open Global Health Chemical Diversity Library for Multistage-Active Starting Points for Next-Generation Antimalarials” (ACS Infect Dis, 2020).
